# Results as given in PubChem BioAssay (Tox21).
# A number with no mark means an inactive call. Records with an inconclusive call do not appear. Where a call stands in place of a potency, no number is given. Activity calls are given as the source filed them. Unless noted, the call rests on the fitted dose curve; in most records, active means well fitted curve in the direction sought with a large enough effect in the repeat runs; inconclusive means weak or mixed curves; inactive means no such curve, though single readings can be large; an effect the other way counts as inactive or inconclusive.
# Columns and labels:
# [1] = target: Progesterone receptor (Homo sapiens) (UniProt P06401); assay: qHTS assay to identify small molecule agonists of the progesterone receptor (PR) signaling pathway (AID 1346784; calls by dose curve; further: nearly all actives have a fitted effect of over 30% in size; further: potency means the concentration at half of the fitted maximal effect)
# Chain of Progesterone receptor (Homo sapiens) (P06401 whole entry, looked up): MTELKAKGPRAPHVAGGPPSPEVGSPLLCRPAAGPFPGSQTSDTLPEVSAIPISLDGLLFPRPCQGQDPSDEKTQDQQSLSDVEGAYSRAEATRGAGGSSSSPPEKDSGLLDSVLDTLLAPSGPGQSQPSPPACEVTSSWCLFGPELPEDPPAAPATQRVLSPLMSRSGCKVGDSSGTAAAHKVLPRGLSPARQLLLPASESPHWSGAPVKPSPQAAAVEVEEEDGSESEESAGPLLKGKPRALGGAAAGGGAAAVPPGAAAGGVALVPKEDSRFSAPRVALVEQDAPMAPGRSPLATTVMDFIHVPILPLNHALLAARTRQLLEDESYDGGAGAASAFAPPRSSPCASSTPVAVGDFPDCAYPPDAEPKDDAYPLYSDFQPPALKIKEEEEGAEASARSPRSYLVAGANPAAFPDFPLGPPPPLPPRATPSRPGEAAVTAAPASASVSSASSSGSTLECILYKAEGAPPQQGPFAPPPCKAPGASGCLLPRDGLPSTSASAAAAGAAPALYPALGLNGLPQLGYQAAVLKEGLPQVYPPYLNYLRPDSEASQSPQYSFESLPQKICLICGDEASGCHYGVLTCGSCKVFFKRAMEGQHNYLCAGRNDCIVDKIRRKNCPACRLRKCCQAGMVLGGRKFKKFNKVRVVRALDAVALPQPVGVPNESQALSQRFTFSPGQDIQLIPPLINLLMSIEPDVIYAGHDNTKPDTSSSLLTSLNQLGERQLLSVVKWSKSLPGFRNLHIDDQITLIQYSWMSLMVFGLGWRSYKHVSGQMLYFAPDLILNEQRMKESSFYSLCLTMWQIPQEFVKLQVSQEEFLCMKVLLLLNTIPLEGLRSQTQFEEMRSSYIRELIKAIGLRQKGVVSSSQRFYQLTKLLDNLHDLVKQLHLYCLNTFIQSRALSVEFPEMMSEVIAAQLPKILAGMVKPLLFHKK
# Outline: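 PR-UAS-bla HEK 293T cells carrying a UAS-driven beta-lactamase reporter were seeded in medium with 2% charcoal-stripped FBS, preincubated 6 hr at 37C, then exposed to compounds in DMSO for 16 hr; agonism was read by LiveBLAzer B/G FRET fluorescence.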
# [2] = target: Progesterone receptor (Homo sapiens) (UniProt P06401); assay: qHTS assay to identify small molecule antagonists of the progesterone receptor (PR) signaling pathway (AID 1346795; active means well fitted inhibition curve with a large enough effect in the signal ratio in the repeat runs, not every such curve was filed as active; the % refers to the signal ratio; further: potency means the concentration at half of the fitted maximal effect)
# Outline: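 PR-UAS-bla HEK293T cells carrying a UAS-driven beta-lactamase reporter were plated in medium with 2% charcoal-stripped FBS and rested 6 hr at 37C. Compounds were added with 1 nM R5020 (final) for 16 hr, then FRET substrate loaded 2 hr at room temperature.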
# [3] = qHTS assay to identify small molecule antagonists of the TGF-beta/Smad signaling pathway - cell viability counter screen (AID 1346824); further: nearly all actives have a fitted effect of over 50% in size
# Outline: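 SBE-bla HEK 293T cells were plated overnight at 37 C, then given compounds in DMSO plus TGF-beta1 (added as 0.25 ng/mL solution) for 5 hr. After the bla read, CellTiter-Glo was added to the same wells and luminescence read after 30 min at room temperature.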
# [4] = qHTS assay to identify small molecule agonists of the TGF-beta/Smad signaling pathway - cell viability counter screen (AID 1346829); further: top concentration of the series differs between compounds; nearly all actives have a fitted effect of over 45% in size
# Outline: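 Here the cytotoxicity of library compounds is measured in SBE-bla HEK 293T cells treated for 5 hr, using CellTiter-Glo added to wells already read for the beta-lactamase reporter.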
# [5] = qHTS assay to identify small molecule agonists of the TGF-beta/Smad signaling pathway (AID 1346859; active means well fitted activation curve with a large enough effect in the signal ratio in the repeat runs, not every such curve was filed as active; the % refers to the signal ratio; further: series mostly up to about 77 µM)
# Outline: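 HEK 293T cells stably carrying a beta-lactamase reporter driven by the Smad binding element were seeded overnight, exposed to DMSO-dissolved compounds for 5 hr at 37 C, 5% CO2, then loaded with FRET substrate for 2 hr at room temperature.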
# [6] = target: Thyrotropin-releasing hormone receptor (Homo sapiens) (UniProt P34981); assay: qHTS assay to identify small molecule antagonists of the thyrotropin-releasing hormone receptor (TRHR) signaling pathway (AID 1346877; active means well fitted inhibition curve with a large enough effect in the repeat runs, not every such curve was filed as active; further: series mostly up to about 51 µM)
# Chain of Thyrotropin-releasing hormone receptor (Homo sapiens) (P34981 whole entry, looked up): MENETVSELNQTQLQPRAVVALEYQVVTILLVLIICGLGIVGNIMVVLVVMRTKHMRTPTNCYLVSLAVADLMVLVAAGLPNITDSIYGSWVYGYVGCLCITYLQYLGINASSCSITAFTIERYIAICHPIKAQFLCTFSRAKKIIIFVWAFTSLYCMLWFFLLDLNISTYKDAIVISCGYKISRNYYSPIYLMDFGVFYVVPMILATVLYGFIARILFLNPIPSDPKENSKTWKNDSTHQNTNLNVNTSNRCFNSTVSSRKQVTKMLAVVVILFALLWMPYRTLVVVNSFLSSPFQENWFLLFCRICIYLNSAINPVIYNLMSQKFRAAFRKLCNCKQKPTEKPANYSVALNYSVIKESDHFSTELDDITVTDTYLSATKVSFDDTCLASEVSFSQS
# Outline: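 Cells (TRHR-HEK293) are plated and kept 18 h at 37 °C/5% CO2. A calcium-sensitive dye is added for 2 h, compound follows for 5 min at room temperature, and TRH is then given at 1 nM final.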
# [7] = target: Thyrotropin-releasing hormone receptor (Homo sapiens) (UniProt P34981); assay: qHTS assay to identify small molecule agonists of the thyrotropin-releasing hormone receptor (TRHR) signaling pathway (AID 1346891; calls by dose curve; further: series mostly up to about 58 µM)
# Outline: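 TRHR-expressing HEK293 cells were plated 18 h at 37 °C/5% CO2, loaded with calcium dye 2 h at 37 °C, then given compound in DMSO; fluorescence was read kinetically for 3 min at 1 s intervals.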
# [8] = Human pregnane X receptor (PXR) small molecule agonists, qHTS cell viability counter screen (AID 1346977); further: nearly all actives have a fitted effect of over 50% in size; further: potency means the concentration at half of the fitted maximal effect
# Outline: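 PXR-Luc HepG2 cells in medium with 5% charcoal-stripped FBS were pre-incubated 5hr, then exposed to compounds for 24hr at 37C. Viability was read in the same wells by CellTiter-Fluor fluorescence, reagent added after 23hr with a 1hr incubation.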
# [9] = Caspase-3/7 induction in HepG2 cells by small molecules, qHTS assay (AID 1346978); further: nearly all actives have a fitted effect of over 15% in size
# Outline: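 Wild-type HepG2 cells (2,000/well) were settled 5 h at 37 C, 5% CO2, then exposed to compounds in DMSO for 17 h. Caspase-3/7 activity was read by luminescence 30 min after adding Caspase-Glo 3/7 reagent at room temperature.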
# [10] = Caspase-3/7 induction in CHO-K1 cells by small molecules, qHTS cell viability counter screen (AID 1346979); further: nearly all actives have a fitted effect of over 35% in size; further: potency means the concentration at half of the fitted maximal effect
# Outline: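 Wild-type CHO-K1 cells were seeded at 1,500 per well, rested 5hr at 37 C, then exposed to compounds in DMSO. After 16hr, CellTiter-Fluor reagent was added and fluorescence read 1hr later as the viability measure.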
# [11] = Caspase-3/7 induction in CHO-K1 cells by small molecules, qHTS assay (AID 1346980); further: nearly all actives have a fitted effect of over 15% in size
# Outline: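 Wild-type cells were seeded at 1,500 per well and settled 5 hr at 37 C, 5% CO2, then exposed to DMSO-dissolved compounds for 17 hr. Caspase-Glo 3/7 reagent was added, and luminescence was read after 30min at room temperature.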
# [12] = Caspase-3/7 induction in HepG2 cells by small molecules, qHTS cell viability counter screen (AID 1346981); further: nearly all actives have a fitted effect of over 30% in size; further: potency means the concentration at half of the fitted maximal effect
# Outline: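 Steps: seed 2,000 HepG2 cells per well; incubate 5 hr at 37 C; pin-add compounds in DMSO; incubate 16 hr; add CellTiter-Fluor; after 1 hr at 37 C and 5% CO2, read fluorescence.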
# [13] = target: Nuclear receptor subfamily 1 group I member 2 (Rattus norvegicus) (UniProt Q9R1A7); assay: Rat pregnane X receptor (rPXR) activation by small molecules, qHTS assay (AID 1346983); details: rPXR luciferase reporter cells, One-Glo luminescence, 24 h; max activation: stronger effect = higher value; further: nearly all actives have a fitted effect of over 20% in size; further: potency means the concentration at half of the fitted maximal effect
# Chain of Nuclear receptor subfamily 1 group I member 2 (Rattus norvegicus) (Q9R1A7 whole entry, looked up): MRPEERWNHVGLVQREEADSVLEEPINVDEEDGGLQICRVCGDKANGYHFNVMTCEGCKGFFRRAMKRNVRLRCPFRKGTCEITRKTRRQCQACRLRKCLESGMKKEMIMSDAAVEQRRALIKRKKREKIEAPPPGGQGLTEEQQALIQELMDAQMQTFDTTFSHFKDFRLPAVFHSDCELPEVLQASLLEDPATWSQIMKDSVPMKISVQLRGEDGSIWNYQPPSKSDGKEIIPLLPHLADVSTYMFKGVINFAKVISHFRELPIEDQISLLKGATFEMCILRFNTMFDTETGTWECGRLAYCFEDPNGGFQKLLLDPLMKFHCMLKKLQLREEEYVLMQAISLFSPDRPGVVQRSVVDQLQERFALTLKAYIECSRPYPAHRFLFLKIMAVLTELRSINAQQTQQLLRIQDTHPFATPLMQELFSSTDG
# Outline: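 Cell-based rPXR luciferase reporter assay, 2,000 cells per well, rested 5hr at 37 C before compound addition in DMSO, then 24 hr at 37 C. One-Glo reagent was added and luminescence read after 30 min at room temperature.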
# [14] = target: Nuclear receptor subfamily 1 group I member 2 (Homo sapiens) (UniProt O75469); assay: Human pregnane X receptor (PXR) activation by small molecules, qHTS assay (AID 1346985); further: nearly all actives have a fitted effect of over 40% in size; further: potency means the concentration at half of the fitted maximal effect
# Outline: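 DPX-2 cells (HepG2 co-transfected with a PXR response element and a CYP3A4-promoter luciferase construct) were seeded at 2,000 per well, rested 5 hr at 37C, then exposed to DMSO-dissolved compounds for 24 hr. Activation was read as luciferase luminescence.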
# [15] = target: Cytochrome P450 2D6 (Homo sapiens) (UniProt P10635); assay: Cytochrome P450 Family 2 Subfamily D Member 6 (CYP2D6) small molecule antagonists: luciferase reporter qHTS assay (AID 1671196); further: nearly all actives have a fitted effect of over 50% in size; further: potency means the concentration at half of the fitted maximal effect
# Chain of Cytochrome P450 2D6 (Homo sapiens) (P10635 whole entry, looked up): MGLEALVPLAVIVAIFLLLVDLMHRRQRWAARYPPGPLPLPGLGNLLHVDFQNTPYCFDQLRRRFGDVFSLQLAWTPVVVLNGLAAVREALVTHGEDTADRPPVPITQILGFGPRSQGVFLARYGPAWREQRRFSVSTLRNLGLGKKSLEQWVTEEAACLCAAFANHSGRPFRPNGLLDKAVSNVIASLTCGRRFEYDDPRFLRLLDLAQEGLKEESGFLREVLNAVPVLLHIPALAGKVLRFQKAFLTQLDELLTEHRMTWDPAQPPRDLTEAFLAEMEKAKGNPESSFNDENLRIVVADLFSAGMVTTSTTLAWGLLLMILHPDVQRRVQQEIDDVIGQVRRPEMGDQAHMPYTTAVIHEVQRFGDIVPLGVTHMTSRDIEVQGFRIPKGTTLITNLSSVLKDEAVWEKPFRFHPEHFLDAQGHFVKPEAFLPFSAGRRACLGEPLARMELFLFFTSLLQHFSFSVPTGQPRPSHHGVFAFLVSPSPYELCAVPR
# Outline: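 P450-Glo format: CYP2D6 converts a proluciferin substrate to luciferin in an NADPH-driven reaction lasting 1 h at room temperature. Light output, proportional to CYP2D6 activity, reflects interference by test chemicals.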
# [16] = target: Cytochrome P450 2C19 (Homo sapiens) (UniProt P33261); assay: Cytochrome P450 Family 2 Subfamily C Member 19 (CYP2C19) small molecule antagonists: luciferase reporter qHTS assay (AID 1671197); further: nearly all actives have a fitted effect of over 65% in size; further: potency means the concentration at half of the fitted maximal effect
# Chain of Cytochrome P450 2C19 (Homo sapiens) (P33261 whole entry, looked up): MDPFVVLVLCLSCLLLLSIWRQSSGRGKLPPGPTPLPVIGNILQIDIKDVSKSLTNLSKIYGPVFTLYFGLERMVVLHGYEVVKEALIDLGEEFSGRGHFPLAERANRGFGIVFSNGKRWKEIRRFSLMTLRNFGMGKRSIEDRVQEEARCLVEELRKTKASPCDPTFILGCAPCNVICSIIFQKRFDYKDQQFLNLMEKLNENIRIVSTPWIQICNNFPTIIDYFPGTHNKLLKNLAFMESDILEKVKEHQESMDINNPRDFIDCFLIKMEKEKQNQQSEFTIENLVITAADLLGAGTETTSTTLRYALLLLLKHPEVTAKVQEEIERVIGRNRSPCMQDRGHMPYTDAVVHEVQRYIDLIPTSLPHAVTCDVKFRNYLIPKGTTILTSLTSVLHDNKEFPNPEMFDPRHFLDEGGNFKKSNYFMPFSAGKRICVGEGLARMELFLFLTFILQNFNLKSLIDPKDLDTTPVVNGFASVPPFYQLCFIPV
# Outline: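 Light output is proportional to CYP2C19 activity: proluciferin substrate is converted to luciferin, then detected by a luciferin detection reagent that also stops the 1 h, 37C NADPH-driven reaction. Ketoconazole serves as positive control.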
# [17] = target: Nuclear receptor subfamily 1 group I member 2 (Homo sapiens) (UniProt O75469); assay: Human pregnane X receptor (PXR) small molecule agonists, qHTS assay (AID 1346982); further: nearly all actives have a fitted effect of over 35% in size; further: potency means the concentration at half of the fitted maximal effect
# Outline: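 Agonist mode qHTS: PXR-Luc HepG2 cells plated 5 hr before DMSO-dissolved compounds were pinned in, cultured 24 hr at 37 C, 5% CO2; ONE-Glo luminescence readout.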
# [18] = qHTS assay to identify small molecule agonists of the progesterone receptor (PR) signaling pathway - cell viability counter screen (AID 1346799; calls by dose curve; further: nearly all actives have a fitted effect of over 45% in size)
# Outline: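 PR-UAS-bla HEK293T cells, 3,000 per well in medium with 2% charcoal-stripped FBS, were preincubated 6 hr at 37C, then exposed to compounds for 16 hr; viability was read as CellTiter-Glo luminescence after 30 min at room temperature.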
# [19] = target: Nuclear receptor subfamily 1 group I member 2 (Homo sapiens) (UniProt O75469); assay: CYP3A4 induction through human pregnane X receptor (PXR) by small molecules, qHTS assay (AID 1346984); further: nearly all actives have a fitted effect of over 40% in size
# Outline: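 Steps: seed DPX-2 cells, 5 hr at 37C; pin-transfer compounds; 24 hr at 37C; add Luciferin-IPA (3uM final), 3 hr at 37C; add One-Glo, 30 min RT; read luminescence.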
# [20] = qHTS assay to identify small molecule antagonists of the progesterone receptor (PR) signaling pathway - cell viability counter screen (AID 1346798); further: series mostly up to about 92 µM; nearly all actives have a fitted effect of over 50% in size
# Outline: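 PR-UAS-bla HEK293T cells in medium with 2% charcoal-stripped FBS were treated with compounds plus R5020 for 16 hr at 37C. Cell viability was then read by CellTiter-Glo luminescence after 30 min at room temperature in the same wells.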
structure (smiles),measurement,setting,value
CCC1=C[C@@H]2CN(C1)Cc1c([nH]c3ccccc13)[C@@](C(=O)OC)(c1cc3c(cc1OC)N(C)[C@H]1[C@@](O)(C(=O)OC)[C@H](OC(C)=O)[C@]4(CC)C=CCN5CC[C@]31[C@@H]54)C2,Potency,[1],inactive
same,Potency,[2],0.944 µM (active)
same,Potency,[3],inactive
same,Potency,[4],inactive
same,Potency,[5],inactive
same,Potency,[6],inactive
same,Potency,[7],inactive
same,Potency,[8],13.3 µM (active)
same,Potency,[9],inactive
same,Potency,[10],0.668 µM (active)
same,Potency,[11],inactive
same,Potency,[12],13.3 µM (active)
same,Potency,[13],3.55 µM (active)
same,Potency,[14],8.91 µM (active)
same,Potency,[15],inactive
same,Potency,[16],inactive
CCC1OCC(COc2ccc(Oc3ccccc3)cc2)O1 (stereo unspecified),Potency,[1],inactive
same,Potency,[2],54.5 µM (active)
same,Potency,[3],inactive
same,Potency,[4],inactive
same,Potency,[5],inactive
same,Potency,[6],inactive
same,Potency,[7],inactive
same,Potency,[9],inactive
same,Potency,[10],inactive
same,Potency,[11],inactive
same,Potency,[12],inactive
same,Potency,[17],34.4 µM (active)
same,Potency,[15],inactive
same,Potency,[16],17.8 µM (active)
CCCCCCCCCCC=O,Potency,[1],inactive
same,Potency,[2],inactive
same,Potency,[18],inactive
same,Potency,[3],inactive
same,Potency,[4],inactive
same,Potency,[5],inactive
same,Potency,[6],inactive
same,Potency,[7],inactive
same,Potency,[9],inactive
same,Potency,[10],inactive
same,Potency,[11],inactive
same,Potency,[12],inactive
same,Potency,[15],inactive
same,Potency,[16],inactive
O=C(NO)C1(NS(=O)(=O)c2ccc(Oc3ccc(F)cc3)cc2)CCOCC1,Potency,[1],inactive
same,Potency,[2],inactive
same,Potency,[3],inactive
same,Potency,[4],inactive
same,Potency,[5],inactive
same,Potency,[6],inactive
same,Potency,[7],inactive
same,Potency,[8],inactive
same,Potency,[9],inactive
same,Potency,[11],inactive
same,Potency,[12],inactive
same,Potency,[15],inactive
same,Potency,[16],71 µM (active)
Cc1c(C)c2c(c(C)c1O)CCC(C)(COc1ccc(CC3SC(=O)NC3=O)cc1)O2 (stereo unspecified),Potency,[1],inactive
same,Potency,[2],18.8 µM (active)
same,Potency,[3],inactive
same,Potency,[4],inactive
same,Potency,[5],inactive
same,Potency,[6],inactive
same,Potency,[8],inactive
same,Potency,[9],inactive
same,Potency,[11],inactive
same,Potency,[12],inactive
same,max activation,[13],-5.73%
same,Potency,[15],inactive
O=C(N/N=C/c1ccccc1O)c1ccncc1,Potency,[1],inactive
same,Potency,[2],10.6 µM (active)
same,Potency,[3],inactive
same,Potency,[4],inactive
same,Potency,[5],inactive
same,Potency,[6],inactive
same,Potency,[7],inactive
same,Potency,[9],inactive
same,Potency,[10],7.5 µM (active)
same,Potency,[11],inactive
same,Potency,[12],inactive
same,max activation,[13],-3.33%
same,Potency,[19],inactive
same,Potency,[14],inactive
same,Potency,[15],27.5 µM (active)
same,Potency,[16],4.9 µM (active)
CCOC(=O)O[C@]1(C(=O)OCCl)CC[C@H]2[C@@H]3CCC4=CC(=O)C=C[C@]4(C)[C@H]3[C@@H](O)C[C@@]21C,Potency,[1],0.188 µM (active)
same,Potency,[2],inactive
same,Potency,[20],inactive
same,Potency,[3],inactive
same,Potency,[4],inactive
same,Potency,[6],inactive
same,Potency,[7],inactive
same,Potency,[8],inactive
same,Potency,[9],inactive
same,Potency,[10],inactive
same,Potency,[11],inactive
same,Potency,[12],inactive
same,Potency,[17],5.96 µM (active)
same,max activation,[13],-1.8%
same,Potency,[19],inactive
same,Potency,[14],14.1 µM (active)
same,Potency,[15],inactive
same,Potency,[16],inactive
C/C=C(\C)C(=O)OCc1ccccc1,Potency,[1],inactive
same,Potency,[2],inactive
same,Potency,[20],inactive
same,Potency,[4],inactive
same,Potency,[5],inactive
same,Potency,[8],inactive
same,Potency,[9],inactive
same,Potency,[10],inactive
same,Potency,[11],inactive
same,Potency,[12],inactive
same,Potency,[17],inactive
same,Potency,[15],inactive
same,Potency,[16],inactive
